# According to PubChem BioAssay (NCI):
# Compounds without any hit were thinned out: in the full panel of roughly 83,000, 20% have a hit.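 The endpoint reported here, percent growth, reads 100 for growth as untreated, 0 for no net growth and -100 for all cells dead.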 Values without a mark were called inactive. Active and inactive are the calls of the source. How the source made its calls: active means growth percent below 10; inactive means the rest.
# How the values were obtained:
# Assay in all cases: NCI-60 one-dose screen, 48 h (100 = growth as untreated, 0 = no growth, -100 = all killed)
# Conditions in all cases: 10 µM unless noted
# SK-MEL-2 melanoma = system: SK-MEL-2 melanoma
# EKVX NSCLC = system: EKVX NSCLC
# SN12C renal = system: SN12C renal
# UO-31 renal = system: UO-31 renal
# TK-10 renal = system: TK-10 renal
# ACHN renal = system: ACHN renal
# CAKI-1 renal = system: CAKI-1 renal
# A498 renal = system: A498 renal
# CCRF-CEM leukemia = system: CCRF-CEM leukemia
# MOLT-4 leukemia = system: MOLT-4 leukemia
Compound,growth (SK-MEL-2 melanoma),growth (EKVX NSCLC) [%],growth (SN12C renal),growth (UO-31 renal),growth (TK-10 renal),growth (ACHN renal),growth (CAKI-1 renal),growth (A498 renal),growth (CCRF-CEM leukemia),growth (MOLT-4 leukemia)
CC1(C)COB(OCC(C)(C)COB2OCC(C)(C)CO2)OC1,113%,104,104%,87.7%,102%,108%,102%,100%,101%,108%
O=C(Nc1ccc(Oc2cccc(F)c2)c(Cl)c1)c1cccnc1,36.5%,49.6,36.4%,39.7%,59.9%,35.2%,32.5%,4.16% (active),24%,40.2%
Cc1ccc2c(c1)=C/C(=C\c1cc(-c3ccccc3)oc1O)C(=O)N=2,114%,92.6,106%,100%,97.6%,105%,91.1%,96.6%,100%,90.6%
Nc1nc2ccccc2c2c1S(=O)(=O)c1ccc(Cl)cc1C2=O,42%,48.2,11.4%,-15.2% (active),16.6%,17.8%,19%,56.9%,-10.3% (active),3.11% (active)
Cc1cc(C(=O)O)c(C)n1-c1cccc(C(=O)O)c1,18.8%,98.5,83.7%,85.5%,95.8%,-8.94% (active),13.8%,93%,108%,62.9%
Cn1cc(-c2ccc3nc(-c4ccc(CC(=O)ONc5cc(C(C)(C)C)on5)cc4)cnc3c2)cn1,13%,39.2,26.1%,20.9%,21.3%,13.4%,6.91% (active),15.6%,38.8%,11.6%
CN1C(=O)/C(=C\c2c(Cl)cccc2Cl)c2ccccc21,97.7%,87.6,94.8%,75.4%,89.4%,97.2%,68.3%,55.4%,89.5%,79.4%
N#Cc1ccc(O)c(C2=NCC(c3ccccc3)O2)c1 (stereo not given),50.6%,37.1,41.7%,20.1%,52.2%,40.5%,8.26% (active),63.5%,28.1%,18.7%
O=S(=O)(Nc1cc(F)cc(Cl)c1)c1ccc(-c2cnc(C3CC3)o2)cc1,52.8%,38,45.8%,39.3%,47.7%,34.4%,31.3%,-6.52% (active),23.6%,31.9%
Clc1ccc(/C=N\N=C\c2ccc(Cl)c(Cl)c2)cc1Cl,18.4%,111,87.3%,77.4%,97.5%,-3.05% (active),33%,108%,83.1%,93.1%
NC(=O)C(=O)c1ccccc1NC=O,112%,101,96.6%,60.9%,107%,94.8%,75.2%,120%,99.1%,108%
COc1ccc(/C=C/C(=O)c2ccc(Nc3ccnc4cc(Cl)ccc34)cc2)cc1,64.1%,85.8,97.8%,90%,141%,98.8%,85.1%,115%,-52.1% (active),22.9%
COc1ccc(-c2ccc(=O)oc2-c2cc(OC)c(OC)c(OC)c2)cc1O,39.6%,30.9,25.7%,32.4%,68%,38.9%,-15.8% (active),-39.7% (active),7.05% (active),2.3% (active)
N#CC1=C(c2ccccc2)Nc2c(c(-c3ccc(Cl)cc3)nn2-c2ccccc2)C12C(=O)Nc1ccc(Cl)cc12 (stereo not given),94.8%,61.6,84.9%,47.8%,73.7%,80.6%,44.5%,69%,61.4%,52.5%
O=C(Nc1nc2ccc(C(=O)N3CCN(/C=C/c4ccccc4)CC3)cc2s1)c1ccc(NCCc2ccccc2)c([N+](=O)[O-])c1,87.6%,50.6,61.3%,37.8%,87.7%,80.9%,50.6%,48.3%,22.8%,27.4%
C=C1C(=O)O[C@H]2[C@H]1CC/C(COC(=O)NCc1ccc(Cn3c(=O)sn(CCCCC)c3=O)cc1)=C\CC[C@@]1(C)O[C@@H]21,76.3%,84.3,22.8%,6.58% (active),2.53% (active),26.5%,36.4%,84.9%,-22% (active),-15% (active)
Clc1ccc2c(c1)C(c1c[nH]c3ccccc13)(c1c[nH]c3ccccc13)CCO2,-52% (active),81.9,85.3%,54.2%,-43.1% (active),76.8%,78.2%,101%,45.1%,32.4%
O=C(N/N=C/c1c(Cl)cccc1Cl)c1cccnc1Nc1cccc(C(F)(F)F)c1,-6.91% (active),17.6,42.6%,29.8%,35.6%,29.6%,60.1%,65.6%,18.9%,31.7%
O=[N+]([O-])c1cccc(-c2nc3cc4nc5ccccc5[nH]c4cc3n2)c1,93.4%,99.7,108%,84.4%,105%,103%,104%,92.1%,111%,92.9%
N=C(N)c1ccc(-c2ccc(-c3ccc(Cl)c(Cl)c3)s2)nc1,102%,62.8,36.6%,32.7%,112%,-62.8% (active),-60.1% (active),90.7%,-1.55% (active),-26.3% (active)
CC(C)(C)CC(C)(C)NC(=O)Nc1ncccc1OCc1ccccc1,83.5%,93.3,89.5%,73.9%,96.3%,94.4%,80.2%,92.7%,94.2%,89.1%
C=C1C(=O)O[C@H]2[C@H]1CC/C(Cn1cc(-c3ccccc3)nn1)=C\CC[C@@]1(C)O[C@@H]21,6.62% (active),72.1,6.55% (active),-75.1% (active),-72.1% (active),-40.7% (active),-62.8% (active),46.6%,-20.7% (active),-13.8% (active)
O=C(CN1CCCCC1)Nc1nc(-c2cc3ccccc3oc2=O)cs1,112%,96.1,96.1%,82.9%,138%,100%,95.9%,97.3%,102%,98.9%
CSc1nc(N)c(NS(=O)(=O)c2ccc(C(C)=O)cc2)c(=O)[nH]1,100%,97.2,101%,100%,119%,108%,90.1%,105%,109%,112%
Cc1cc(S(=O)(=O)/N=C(\N)n2nc(C)c(C)c2C)c(SCc2ccccc2)cc1Cl,-12.3% (active),38.9,76.3%,23.8%,116%,71.2%,71.9%,85.1%,41.5%,46%
